# Screens from PubChem BioAssay.
# Vaccinia mCherry = qHTS for Stage-Specific Inhibitors of Vaccinia Orthopoxvirus: mCherry Reporter Primary qHTS. Vaccinia virus mCherry reporter infection, fluorescence. 0.63% of 310,000 active. Potency, µM (doses to about 36.5 µM), for inactives: top-dose activity change, negative = inhibition, usual class: inhibitors; calls by dose curve; tested in A549 cells; further: potency means the concentration at half of the fitted maximal effect; nearly all actives have a fitted effect of over 35% in size
# FMDV inh = High Throughput Screening for Foot and Mouth Disease Virus Antivirals; AID 1159524, 2015; Potency, µM (titrated, usually from 57.9 µM), for inactives: top-dose activity change, negative = inhibition, actives largely listed as inhibitors; FMDV antiviral cell-based qHTS; 1.2% of 410,000 active; calls by dose curve; tested in HEK293T cells; further: read-out not given here; potency means the concentration at half of the fitted maximal effect; nearly all actives have a fitted effect of over 45% in size
# Vaccinia Venus = qHTS for Stage-Specific Inhibitors of Vaccinia Orthopoxvirus: Venus Reporter Primary qHTS; Vaccinia virus Venus reporter expression, fluorescence; Potency, µM (top dose mostly 36.5 µM), for the others: top-dose activity change, negative = inhibition, actives largely listed as inhibitors; 0.46% of 330,000 active; AID 720580, 2013; calls by dose curve; tested in A549 cells; further: potency means the concentration at half of the fitted maximal effect; nearly all actives have a fitted effect of over 30% in size
# HCMV antiviral = qHTS Assay for inhibitors of the human cytomegalovirus (HCMV). 4.5% of 410,000 active. activity change, negative = inhibition, % at 57.5 µM. HFF cells, HCMV-luciferase reporter, 72 h; hits give low values; in the data active means activity change below about -60%; inconclusive means no clear call, values can overlap the other calls; inactive means above about -39%
#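 HFF cells seeded 16 h at 37C, treated with compounds, infected with luciferase-reporter HCMV at MOI 1 PFU/cell; luciferase read at 72 h post infection, normalized to buffer-only and Salinomycin controls.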
# HCV inh = qHTS Assay for Inhibitors of Hepatitis C Virus (HCV) | Huh7.5.1 HCVcc-Cre infection, luciferase reporter, 44 h | Potency, µM (highest dose often 41.8 µM), for the others: at the highest dose activity change, negative = inhibition, hits mostly inhibitors | 3.4% of 340,000 active | AID 651820, 2012; further: potency means the concentration at half of the fitted maximal effect
#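 Cells (1,000/well) were plated 4 h before compound, then infected with HCVcc-Cre virus (~0.5 moi). After 44 h further culture, infection was read as luciferase luminescence following a 15 min substrate incubation at room temperature.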
# FBPA Giardia inh = qHTS Assay for Inhibitors of Fructose-1,6-bisphosphate Aldolase from Giardia Lamblia | 0.71% of 290,000 active | Potency, µM (highest dose often 59.6 µM), without a hit: at the highest dose activity, negative = inhibition, actives largely listed as inhibitors | AID 2451, 2010 | purified Giardia FBPA | A8B2U2; further: potency means the concentration at half of the fitted maximal effect; nearly all actives have a fitted effect of over 55% in size
# Target sequence (A8B2U2 whole entry, looked up): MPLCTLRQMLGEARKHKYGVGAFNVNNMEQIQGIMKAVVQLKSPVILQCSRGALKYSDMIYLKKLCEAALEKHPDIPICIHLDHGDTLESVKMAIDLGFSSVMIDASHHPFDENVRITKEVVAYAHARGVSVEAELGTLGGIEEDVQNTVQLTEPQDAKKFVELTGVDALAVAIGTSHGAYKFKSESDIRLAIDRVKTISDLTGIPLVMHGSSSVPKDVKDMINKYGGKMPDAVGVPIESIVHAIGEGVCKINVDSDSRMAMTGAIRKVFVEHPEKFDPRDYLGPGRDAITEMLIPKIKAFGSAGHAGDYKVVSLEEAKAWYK
#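 Giardia FBPA (40 nM reagent) was preincubated 10 min at RT with compound (up to 57.5 uM final), then substrate plus GAPDH/TPI/NAD/arsenate coupling system with diaphorase/resazurin was added; resorufin fluorescence (525/598 nm) was read after 20 min.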
# * marks the source's active call; other numbers are inactive results; i = inactive; ? = inconclusive; / = no result shown; + = active, no number; [ ] = another dose, or the depositor's remark. Hits are enriched below; roughly 7.5% of the tested compounds scored in any of these assays. Unless noted, the call rests on the fitted dose curve; in most records, active means well fitted curve in the direction sought with a large enough effect; inconclusive means small, poorly fitted or top-dose-only effect, or another doubt; inactive means no such curve, though single readings can be large; an effect the other way counts as inactive or inconclusive. On the % scale 0 is the no-effect control and ±100 the full control effect.
SMILES,Vaccinia mCherry,FMDV inh,Vaccinia Venus,HCMV antiviral,HCV inh,FBPA Giardia inh
CC1Cc2ccccc2N1S(=O)(=O)c1cccc(C(=O)N2CCCCC2)c1 (stereo not given),i,17.4%,?,-9.1,-21.6%,/
Cc1ccccc1NC(=O)CSc1nc2ncc(Cl)cc2[nH]1,-3.1%[7.34 µM],-1.4%,0.0%[7.34 µM],-12.9,-11.4%,-26.5%
CCn1cc(Cl)c(C(=O)Nc2cccc(CN3CCOCC3)c2)n1,/,28.7%,/,-8.1,?,/
CCOc1ccc(/C=C/c2nc(C#N)c(N(C)C)o2)cc1,?,31.6%,-25.6%,51.8,/,/
COc1cc(C(=O)NNC(=O)COc2ccc(C)cc2)ccc1OCC(=O)N1CCOCC1,/,-5.8%,/,-33.8,-5.9%,/
CSc1cccc(N2C(=O)N(CC(=O)NCc3ccccc3Cl)c3ccccc3S2(=O)=O)c1,-14.2%,-8.6%,-19.6%,-22.6,/,/
O=C(/C=C\c1ccco1)Nc1nc(-c2ccc3ccccc3c2)cs1,?,?,?,-75.8*,?,-9.2%
C=C(C)CNC(=S)N=Nc1c(O)[nH]c2ccc([N+](=O)[O-])cc12,-19.0%,-18.0%,-14.2%,-15.3,25.1µM*,-7.8%
O=C(/C=C/c1ccc(O)c(O)c1)c1ccc(O)cc1O,/,/,/,/,/,-12.0%
Fc1ccccc1Nc1nc(NCc2ccco2)nc(N2CCOCC2)n1,/,-20.1%,/,16.4,35.5µM*,-5.9%
CCOc1ccc(CNC(=O)c2ccc3[nH]c(C)c(C)c3c2)cc1OC,-10.0%,-12.8%,-1.4%,+,/,/
COC(=O)[C@]12CCCCC=C1N(CCC1=CCCCC1)C(=O)[C@H](CC(=O)N1CCCC1)C2,29.1%,-24.1%,-1.5%,-32.2,/,/
CCCn1c(C)nc2c(NC(C)CCCN(CC)CC)nc(C)nc21 (stereo not given),/,/,/,/,/,-0.4%
COc1ccc(/C=C2\SC(=S)N(CCCC(=O)Nc3ccccn3)C2=O)cc1OC,?,?,-4.6%,-99.4*,?,6.8%
CCOC(=O)C(C)NC(=O)C1CCN(c2ncnc3c2nc2n3CCCCC2)CC1 (stereo not given),-14.6%,8.5%,-8.5%,-84.5*,/,/
COC(=O)c1cc2sccc2n1Cc1ccc(F)cc1Cl,i,-21.2%,-3.6%,-20.4,/,/
COc1ccc(SCC(=O)Nc2ccccc2Cl)cc1,-3.6%,-1.7%,0.2%,?,1.2%,4.0%
CN(CC1CCCO1)S(=O)(=O)c1ccc(C(=O)Nc2nc3cc4c(cc3s2)OCO4)cc1 (stereo not given),-13.7%,0.0%,-16.4%,-85.4*,?,?
Cc1ccc(-c2nnc(N3CCOCC3)c3ccccc23)cc1S(=O)(=O)NCC1CCCO1 (stereo not given),/,-14.6%,-24.6%,-94.6*,-5.9%,5.0%
Cc1cc(C)c2nc(C)cc(N/N=C/c3ccc(O)cc3)c2c1,?,0.0%,?,-99.9*,11.2µM*,13.9%
O=C(CSc1nnnn1-c1ccc(Cl)cc1)Nc1cccnc1Cl,-6.3%,?,-18.0%,-71.1*,-29.0%,0.4%
COc1ccc2ccccc2c1CN1CCN(Cc2ccccc2)CC1,-10.4%,/,-18.1%,-74.7*,-11.9%,-16.7%
O=C(Nc1ccccc1N1CCCCC1)c1ccc([N+](=O)[O-])o1,12.6µM*,-15.6%,?,-32.2,?,/
O=C(Nc1ccccc1C(=O)N1CCCCCC1)c1ccc(F)cc1,/,-0.2%,/,-101.7*,11.4%,/
COc1ccc(-c2nc3c(C(=O)NCCN(C)C)cccc3c3ccccc23)cc1,-13.6%,-23.5%,?,-34.5,?,/
SMILES,Vaccinia mCherry,FMDV inh,Vaccinia Venus,HCMV antiviral,HCV inh,FBPA Giardia inh
C=CCn1c(SCC(=O)Nc2sccc2C(N)=O)nc2ccccc2c1=O,/,?,?,-37.5,11.2µM*,-0.8%
OCc1cn(-c2ccccc2)nc1-c1ccc2c(c1)OCCO2,?,-19.4%,?,80.8,11.2µM*,2.0%
COc1ccc(CNC(=O)c2cnn3c(C(F)F)cc(C)nc23)cc1OC,i,?,-19.2%,29.6,10µM*,2.2%
O=C(C1CCN(S(=O)(=O)c2cccc3nsnc23)CC1)N1CCc2ccccc21,?,-27.5%,-18.2%,-12.9,?,-4.4%
COCCNC(=S)N1CCN(c2nc(-c3ccccc3)cs2)CC1,/,-21.0%,/,?,-19.9%,3.7%
CC1CCN(S(=O)(=O)c2cn(CC(=O)N3CCN(c4cccc(C(F)(F)F)c4)CC3)cn2)CC1,/,?,/,/,11.2µM*,/
CCOC(=O)C(Cc1ccccc1)(Nc1ccc(OC)cc1)C(O)c1ccc([N+](=O)[O-])cc1 (stereo not given),/,/,/,-3.0,/,/
Cc1cc(C)c(NC(=O)Cn2nnc(C(=O)Nc3ccc(F)cc3F)c2N)c(C)c1,-16.7%,-1.4%,?,-28.1,5.1%,-0.1%
CN(Cc1ccccc1)c1nc(-c2ccc([N+](=O)[O-])cc2)nc2ccccc12,i,-28.0%,-11.1%,-39.9,-2.4%,7.2%
CCOc1cccc(NC(=O)C2CC(=O)N(C)C(=Nc3cccc(OC)c3)S2)c1 (stereo not given),-12.7%,?,-14.6%,-2.4,/,/
COc1ccc2c(c1)sc1nc(-c3ccccc3)cn12,-19.4%,7.94µM*,-26.6%,-97.9*,?,-23.2%
Cc1cc(C)cc(C(=O)NCCn2cc(C(=O)N3CCSCC3)nn2)c1,-17.0%,-2.1%,-18.5%,/,/,/
O=Cc1cc(CCC(=O)O)ccc1O,i,-24.2%,-5.4%,-21.7,14.9%,-7.8%
COc1ccc(-c2c[n+]3c(n2-c2c(C)n(C)n(-c4ccccc4)c2=O)CCCCC3)cc1,-0.1%,27.3%,-6.6%,1.5,15.8%,0.4%
O=[N+]([O-])c1ccc(N2CCN(c3ccc([N+](=O)[O-])cc3CO)CC2)c(CO)c1,-7.1%,?,-6.3%,-66.1*,3.16µM*,1.8%
NCCCn1c(C(=O)c2ccc(Cl)cc2)c2ccc([N+](=O)[O-])cc2[n+]1[O-],7.08µM*,-8.6%,?,-4.2,10µM*,/
O=C(Cc1ccc(S(=O)(=O)N2CCOCC2)s1)N1CCN(c2cccc(C(F)(F)F)c2)CC1,/,-27.1%,/,/,12.6µM*,/
CC(=O)c1ccc(N2CCN(c3ncnc4c3cnn4C)CC2)cc1,-17.8%,?,-9.4%,13.3,/,/
